Among the data in PubChem BioAssay AID431 (Sanford-Burnham Center for Chemical Genomics, 2006) are cytotoxicity values, retold here.

Screen size: about 63,000 compounds; about 1,100 (1.7%) were called active. Many of the other results were omitted from the sample, so actives are more common in it than they were. Measured potencies and affinities stand elsewhere. Values without a mark were called inactive.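 The calls were made as follows: active = compounds whose percent cytotoxicity in the single-dose primary screen, scaled between solvent and toxic-drug controls, exceeds 50; inactive = the rest.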

This assay in a line: cytotoxicity in KRAS-transformed pancreatic duct cells, primary screen, cell-based, fluorescence, HTS (AID 431).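 Also: 0% = DMSO solvent wells and 100% = doxorubicin-treated wells.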 To be noted: HPDE-C7K KRASV12 cells, Alamar Blue viability, 48 h; at 10 µM; stronger effect = higher value.
Turning to `COc1ccc(-n2nnnc2S(=O)(=O)CC(=O)N2CCCCC2)cc1`, the cytotoxicity is 56.8% (active).

Regarding `O=C(NCCCN=C1NS(=O)(=O)c2ccccc21)c1ccc(S(=O)(=O)N2CCCCC2)cc1`, the cytotoxicity was -14.3%.

As to `COc1ccc(-c2cc(C(F)(F)F)nc(SCCC(=O)NCc3ccco3)n2)cc1`, the cytotoxicity is -8.8%.

Take `O=C(CN(Cc1ccccc1F)S(=O)(=O)c1ccc(Cl)cc1)NCCCO`: the cytotoxicity was -0.2%.

As to `COc1ccc(N2CCN(C(=O)c3cc4c(-c5cccc(OC)c5)nn(C)c4s3)CC2)cc1`, the cytotoxicity was 15.7%.

In the case of `CCn1c2ccccc2c2cc(C3C(C#N)=C(C)NC(C)=C3C#N)ccc21`, the cytotoxicity is 7.6%.

In the case of `Cc1c(C(=O)NCc2ccoc2)oc2ccc3c(c12)C(=O)CC(C)(C)O3`, the cytotoxicity is 36.4%.

As to `O=S(=O)(NCc1cccs1)c1cccc2cccnc12`, the cytotoxicity was 6.5%.

On to `COc1ccc(C(NC(C)=O)c2ccc3cccnc3c2O)c(OC)c1` (stereo not given), for which the cytotoxicity was -6.2%.

Consider `COc1ccc(CNc2nc3c(c(=O)n(Cc4ccc(Cl)cc4)c(=O)n3C)n2C)cc1`, for which the cytotoxicity is 32.7%.

Turning to `Cc1ccc(C(=O)c2coc3ccc(O)c(CN4CCN(C)CC4)c23)cc1`, the cytotoxicity is -9%.

With `CCN(CC)c1ccc(NC(=O)c2cccc(OC)c2)c(C)c1`, the cytotoxicity is 55.4% (active).

With `COc1ccccc1C(c1nnnn1CS(=O)(=O)c1ccc(C)cc1)N1CCSCC1` (stereo not given), the cytotoxicity was -16.2%.

With `c1ccc(-c2nc(N3CCCCCC3)nc(-n3ccnc3)n2)cc1`, the cytotoxicity is -10.1%.

Take `Cc1nc(NCC2CCCO2)c2nnn(Cc3ccccc3)c2n1` (stereo not given): the cytotoxicity is -0.3%.

In the case of `CN1C(=O)CC(N2CCN(C(c3ccccc3)c3ccccc3)CC2)C1=O` (stereo not given), the cytotoxicity was -16.6%.

For the compound `CCOc1ccc(-n2cnnn2)cc1S(=O)(=O)NCc1ccccc1`, the cytotoxicity was 4.1%.

With `c1cc(CNc2ccc3c(c2)OCO3)ccn1`, the cytotoxicity is -0.7%.

Take `CCOC(=O)c1[nH]c2ccc(F)cc2c1NC(=O)CN1CCc2cc(OC)c(OC)cc2C1`: the cytotoxicity is -3.4%.

`CCNC(=O)C1CC(=O)N(Cc2ccc3c(c2)OCO3)C(=Nc2ccc(F)cc2)S1` (stereo not given): the cytotoxicity is 62.1% (active).

For the compound `CCCN(CCC)S(=O)(=O)c1ccc(C(=O)Nc2nnc(CSC)o2)cc1`, the cytotoxicity is 2.7%.

Consider `Cc1ccc(S(=O)(=O)Nc2ccc3nc(N)sc3c2)cc1`, for which the cytotoxicity was 4.4%.

In the case of `CC(=O)Oc1c(S(=O)(=O)c2ccc(C)cc2)c(C)nn1-c1ccccc1`, the cytotoxicity was -4.8%.

`O=C(Nc1ccc2c(c1)OCCO2)C1CCCN(S(=O)(=O)c2cnc[nH]2)C1` (stereo not given): the cytotoxicity was -1.8%.

Take `O=C(N1CCN(c2ccccn2)CC1)N1c2ccccc2Sc2ccccc21`: the cytotoxicity is 66.6% (active).

As to `OCc1ccnc2c(O)cccc12`, the cytotoxicity was 11.7%.

With `N#CC1=C(N)NC(SCc2ccccc2)=C(C#N)C12CCCCC2`, the cytotoxicity was 78.5% (active).

In the case of `COc1ccc(Oc2c(-c3ccc(O)cc3O)n[nH]c2C)cc1`, the cytotoxicity is 27.1%.

In the case of `C/C(Cl)=C/Cn1c(NCCN(C)C)nc2c1c(=O)n(C)c(=O)n2C`, the cytotoxicity was 10.3%.

On to `CCOC(=O)C1=C(N)n2c(s/c(=C/c3ccco3)c2=O)=C(C(=O)OC)C1c1ccco1` (stereo not given), for which the cytotoxicity is 73.7% (active).

For `COc1cc2c(=O)n(Cc3ccccc3)c(=O)n(CC(=O)C(C)(C)C)c2cc1OC`, the cytotoxicity was -1.3%.

For `Oc1ccc(Nc2nc(-c3ccc(O)cc3)cs2)cc1`, the cytotoxicity is 84.1% (active).

Turning to `COC(=O)CSc1nnc(CCc2nc3ccccc3[nH]2)n1C`, the cytotoxicity is -3.8%.

In the case of `CCOc1ccccc1Oc1cn[nH]c1-c1ccc(OC)cc1O`, the cytotoxicity was 61.8% (active).

For `COc1ccc(-n2nnnc2-c2cccnc2)cc1`, the cytotoxicity was 0.7%.

As to `Fc1cccc2sc(Nc3nnc(-c4ccccc4)o3)nc12`, the cytotoxicity was 44.8%.

Regarding `Cc1cc(NC(=O)C2CC(c3cccc(Br)c3)=NO2)no1` (stereo not given), the cytotoxicity is -11%.

Regarding `COc1cc(C(=S)N2CCCCC2)ccc1OCC(=O)N1CCCC1`, the cytotoxicity is -1.9%.

Consider `O=C(Oc1cccc2cccnc12)c1cccc(-n2cnnn2)c1`, for which the cytotoxicity was 23.3%.

Consider `Brc1ccc2ncnc(Nc3ccc(N4CCOCC4)cc3)c2c1`, for which the cytotoxicity was -4.9%.

Regarding `CC(=O)OC[C@H]1O[C@@H](n2ccc(=O)[nH]c2=S)C(OC(C)=O)C1OC(C)=O` (stereo not given in full), the cytotoxicity was 4.5%.

Consider `COc1cc(C2C(C#N)=C(C)NC3=C2C(=O)CC(C)(C)C3)ccc1O` (stereo not given), for which the cytotoxicity was -10.6%.

In the case of `Cc1ccc(Nc2nc(CSc3nnnn3-c3ccccc3)cs2)cc1`, the cytotoxicity was 39.8%.

`Cc1cc(C)c2nc(-c3ccccn3)cc(C(=O)Nc3cc(C)on3)c2c1`: the cytotoxicity is 8.1%.

Consider `COc1ccc(N(C(=O)c2cccc(OC)c2OC)C2C=CS(=O)(=O)C2)cc1` (stereo not given), for which the cytotoxicity is -2.9%.

As for `CC(C)Oc1ccc(NC(=O)Oc2ccccc2)cc1`, the cytotoxicity is 3.4%.

With `COCCNC(=O)c1c(N)n(CCCn2ccnc2)c2nc3ccccc3nc12`, the cytotoxicity is 6.1%.

Take `C=CCOC(=O)C1=C(C)NC(C)=C(C(=O)OCC=C)C1c1ccc(O)cc1`: the cytotoxicity is 1.1%.

Take `CCc1nc2ccccc2c(C(=O)OCC(=O)Nc2ccc(S(=O)(=O)N3CCOCC3)cc2)c1C`: the cytotoxicity was 43.3%.

With `O=C1CCN(Cc2nnnn2CC2CCCO2)c2ccccc2N1` (stereo not given), the cytotoxicity is -13.4%.

`Cc1sc2ncnc(Sc3nnnn3-c3ccccc3)c2c1C`: the cytotoxicity was 101% (active).

In the case of `COc1ccccc1CNC(=O)c1ccc(CNc2c(N3CCCC3)c(=O)c2=O)cc1`, the cytotoxicity is 4.2%.

Turning to `Cc1ccc(C(CC(=O)N2CCCC2)c2ccccc2)c(O)c1C` (stereo not given), the cytotoxicity was -9.2%.

With `COc1ccc2c(c1OC)C(=O)N1c3ccccc3C(=O)N(c3ccccc3)C21` (stereo not given), the cytotoxicity is 38.7%.

Consider `O=C1c2cccnc2C(O)N1Cc1cccs1` (stereo not given), for which the cytotoxicity was -24.1%.

In the case of `Cc1csc(NC(=O)CSc2nc(C)cs2)n1`, the cytotoxicity was 6.5%.

Consider `CCOc1cccc(C(=O)Nc2ccc(N3CCN(S(C)(=O)=O)CC3)cc2)c1`, for which the cytotoxicity was -10%.

Consider `COC(=O)c1cc(NC(=O)c2nccnc2C(=O)O)cc(C(=O)OC)c1`, for which the cytotoxicity is -2.1%.

On to `CCCOc1ccc2ccccc2c1/C=N/n1c(C)nnc1-n1nc(C)cc1C`, for which the cytotoxicity is 39.3%.

Take `O=c1c(C=NCCCn2ccnc2)c(-c2ccccc2)[nH]n1-c1nc2ccccc2s1`: the cytotoxicity is 63.3% (active).

Regarding `CCOC(=O)C1CCCN(CCC(C)c2ccccc2)C1` (stereo not given), the cytotoxicity was 20.5%.

For `CCCSc1ccc2nc(NC(=O)OC)[nH]c2c1`, the cytotoxicity is 63.4% (active).

In the case of `O=C1C(=O)N(Cc2ccco2)C(c2cccc(Cl)c2)/C1=C(\O)c1ccc2c(c1)OCCO2` (stereo not given), the cytotoxicity was 2.2%.

For `C=CCn1c(=O)c(C(=O)Nc2ccccc2C(=O)OCC)c(O)c2ccccc21`, the cytotoxicity is -8.6%.

In the case of `COc1ccc(S(=O)(=O)N(C)CC(=O)NC2CC2)cc1`, the cytotoxicity was -20.5%.
